Assay results from PubChem BioAssay (NCI).
This is part of a sample that, as a whole, favours compounds with a hit. Of some 83,000 tested, about 20% had one in any assay.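 Values shown are percent growth following 48 h exposure of cells in 96-well plates to a single concentration of compound; below 10 was considered active.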 Values without a mark were called inactive. Activity calls are given as the source filed them.

tested on: MCF7 breast; assay: NCI-60 one-dose screen, 48 h (100 = growth as untreated, 0 = no growth, -100 = all killed); details: 10 µM unless noted

`CCC(=O)Nc1nnc(Cc2ccc(OC)c(OC)c2)s1` was tested. Which growth did it give?
Its growth is 15.1%.

With `NC(=O)c1cc(Cl)ccc1NC(=O)COc1ccccc1` as the compound, how does the growth read?
The growth was 30.5%.

With `CCC12CCC3c4ccc(O)cc4CCC3C1CC(O)C2O` (centres undefined) as the compound, how does the growth read?
The growth was 75.5%.

`O=C1NC(=S)S/C1=C\c1cccc([N+](=O)[O-])c1` was tested. Which growth did it give?
Its growth is 87.8%.

For `Cn1c2ccccc2c2nn(C(=O)c3ccccc3)c(=O)nc21`, which growth is on record?
The growth was 101%.

For `N#CC1=C(N)Oc2cc(N)ccc2C1c1ccc(F)cc1` (centres undefined), which growth is on record?
Its growth is 64.1%.

Which growth does the source give for `COc1ccc(-c2c3c(N)c4c(nc3nc3c2c(C)nn3-c2ccccc2)CCCCC4)cc1` here?
Its growth is 62.8%.

`O=c1[nH]c(-c2ccccn2)nc2sc3c(c12)CCCCCC3` was tested. Which growth did it give?
Its growth is 29.6%.

For `COc1cc(-c2nc3ccccc3o2)cc(CN2CCN(c3ccccc3)CC2)c1O`, which growth is on record?
The growth was 60.6%.

Which growth does the source give for `O=C1/C(=C/c2ccccc2F)CNC/C1=C\c1ccccc1F` here?
Its growth is -47% (active).

Which growth does the source give for `CN([N-]C(=O)CC(=O)[N-]N(C)C(=S)c1ccccc1)C(=S)c1ccccc1.[Cu+2]` here?
Its growth is -48.3% (active).

How did the growth turn out when `COC(=O)c1ccc(C(=O)Nc2ccccc2N)cc1` was run?
The growth was 69.2%.

For `FC(F)(F)c1cc(CNc2ncc(Br)c(Cl)n2)cc(C(F)(F)F)c1`, which growth is on record?
The growth was 95.7%.

Which growth does the source give for `COc1ccc(NC(=O)COc2ccccc2)c(C(N)=O)c1` here?
The growth was 23.8%.

With `Cn1c2ccccc2c2nn(Cc3ccccc3)c(=O)nc21` as the compound, how does the growth read?
The growth was 95.1%.

Which growth does the source give for `CCCCNNC(=O)c1ccc(Br)cc1` here?
Its growth is 48%.

With `Cc1nc2cc(Nc3nc(Nc4ccc(F)cc4)nc(-c4cccs4)n3)ccc2n1Cc1ccccc1` as the compound, how does the growth read?
Its growth is 32.9%.

How did the growth turn out when `Cc1ccc(C2SCC(=O)N2NC(=O)c2[nH]c3ccc(F)cc3c2-c2ccccc2)cc1` (centres undefined) was run?
Its growth is 93.1%.

How did the growth turn out when `O=S(=O)(OCCO)c1ccccc1` was run?
Its growth is 94.9%.

`Cc1ccc(S(=O)(=O)N2CCc3ccc(O)c4c3C2CCc2ccccc2-4)cc1` (centres undefined) was tested. Which growth did it give?
Its growth is 103%.

Which growth does the source give for `Cc1nc2cc(Nc3nc(N4CCOCC4)nc(N4CCN(C)CC4)n3)ccc2n1Cc1ccccc1` here?
The growth was 98.8%.

For `Clc1ccc(C2=NN(c3ccccc3)[C@H](c3cn(-c4ccccc4)nc3-c3ccccc3)C2)cc1`, which growth is on record?
The growth was 97.5%.

`COc1cccc(OC)c1OC(=O)c1ccccc1` was tested. Which growth did it give?
Its growth is 101%.

`CCSc1nnc2c3cc(Br)ccc3n(C)c2n1` was tested. Which growth did it give?
Its growth is 84.3%.

Which growth does the source give for `Cc1nn(-c2ccccc2)c2nc3nc4c(c(N)c3c(-c3ccc(Cl)cc3)c12)CCCC4` here?
Its growth is 97.8%.

With `Cc1ccc(S(=O)(=O)N(c2ccc(Cl)cc2)c2ccc(Br)cc2C(=O)O)cc1` as the compound, how does the growth read?
Its growth is 104%.

Which growth does the source give for `CCCCCCCCCCCC(=O)[O][Sn]([CH2]CCC)([CH2]CCC)[CH2]CCC` here?
Its growth is -88.2% (active).

How did the growth turn out when `COc1cc(NC(=O)COc2ccccc2)c(C(N)=O)cc1OC` was run?
Its growth is 17.1%.

With `C=CC(=O)N1CC2(CCC(n3nc(-c4ccc(Oc5ccccc5)cc4)c4c(N)ncnc43)CC2)C1` as the compound, how does the growth read?
Its growth is 1.86% (active).

`Cc1ccc(S(=O)(=O)N2CCc3ccc(O)c4c3C2Cc2cc(Cl)ccc2-4)cc1` (centres undefined) was tested. Which growth did it give?
Its growth is 23.3%.

Which growth does the source give for `COc1cc(/C=C/C(=O)C(=Cc2ccc(F)c(F)c2)C(=O)/C=C/c2ccc(O)c(OC)c2)ccc1O` here?
Its growth is 35.8%.

`CCOC(=O)c1cc2c(n(C)c1=O)-c1cnn(-c3ccc(OC)cc3)c1CC2` was tested. Which growth did it give?
Its growth is 97.2%.

`Cc1ccc(S(=O)(=O)N2CCc3ccc(O)c4c3C2Cc2ccc3c(c2-4)OCO3)cc1` (centres undefined) was tested. Which growth did it give?
Its growth is 20.6%.

For `O=C(Nc1nc2ccccc2[nH]1)C(=O)Nc1nc2ccccc2[nH]1`, which growth is on record?
Its growth is 83.9%.

tested on: HCT-116 colon; assay: as above; details: 10 µM unless noted

For `CCC(=O)Nc1nnc(Cc2ccc(OC)c(OC)c2)s1`, which growth is on record?
Its growth is -68.2% (active).

How did the growth turn out when `NC(=O)c1cc(Cl)ccc1NC(=O)COc1ccccc1` was run?
The growth was 31.5%.

For `CCC12CCC3c4ccc(O)cc4CCC3C1CC(O)C2O` (centres undefined), which growth is on record?
Its growth is 64.6%.

With `O=C1NC(=S)S/C1=C\c1cccc([N+](=O)[O-])c1` as the compound, how does the growth read?
The growth was 93.2%.

For `CCCCCn1c(=N)n(CC(O)COc2cccc(C)c2)c2ccccc21` (centres undefined), which growth is on record?
The growth was 11%.

With `Cn1c2ccccc2c2nn(C(=O)c3ccccc3)c(=O)nc21` as the compound, how does the growth read?
Its growth is 109%.

With `N#CC1=C(N)Oc2cc(N)ccc2C1c1ccc(F)cc1` (centres undefined) as the compound, how does the growth read?
Its growth is 78.4%.

How did the growth turn out when `COc1ccc(-c2c3c(N)c4c(nc3nc3c2c(C)nn3-c2ccccc2)CCCCC4)cc1` was run?
The growth was 27.9%.

`CC(C)OC1=C(Cl)C(=O)c2ccccc2C1=O` was tested. Which growth did it give?
Its growth is 39.4%.

How did the growth turn out when `O=c1[nH]c(-c2ccccn2)nc2sc3c(c12)CCCCCC3` was run?
The growth was 24.6%.

Which growth does the source give for `COc1c(O)c2c3c(c1OC)-c1ccccc1CC3N(S(=O)(=O)c1ccc(C)cc1)CC2` (centres undefined) here?
The growth was 38.6%.

`COc1cc(-c2nc3ccccc3o2)cc(CN2CCN(c3ccccc3)CC2)c1O` was tested. Which growth did it give?
The growth was 56.4%.

For `O=C1/C(=C/c2ccccc2F)CNC/C1=C\c1ccccc1F`, which growth is on record?
The growth was -81.8% (active).

For `CN([N-]C(=O)CC(=O)[N-]N(C)C(=S)c1ccccc1)C(=S)c1ccccc1.[Cu+2]`, which growth is on record?
Its growth is -12.4% (active).

With `COC(=O)c1ccc(C(=O)Nc2ccccc2N)cc1` as the compound, how does the growth read?
Its growth is 75.4%.

For `FC(F)(F)c1cc(CNc2ncc(Br)c(Cl)n2)cc(C(F)(F)F)c1`, which growth is on record?
Its growth is 90.2%.

How did the growth turn out when `COc1ccc(NC(=O)COc2ccccc2)c(C(N)=O)c1` was run?
The growth was 25.9%.

How did the growth turn out when `Cn1c2ccccc2c2nn(Cc3ccccc3)c(=O)nc21` was run?
The growth was 109%.

For `CCCCNNC(=O)c1ccc(Br)cc1`, which growth is on record?
Its growth is 19.5%.

With `Cc1nc2cc(Nc3nc(Nc4ccc(F)cc4)nc(-c4cccs4)n3)ccc2n1Cc1ccccc1` as the compound, how does the growth read?
The growth was 24.2%.

Which growth does the source give for `Cc1ccc(C2SCC(=O)N2NC(=O)c2[nH]c3ccc(F)cc3c2-c2ccccc2)cc1` (centres undefined) here?
Its growth is 80.1%.

`O=S(=O)(OCCO)c1ccccc1` was tested. Which growth did it give?
The growth was 104%.

Which growth does the source give for `Cc1ccc(S(=O)(=O)N2CCc3ccc(O)c4c3C2CCc2ccccc2-4)cc1` (centres undefined) here?
Its growth is 108%.

With `Cc1nc2cc(Nc3nc(N4CCOCC4)nc(N4CCN(C)CC4)n3)ccc2n1Cc1ccccc1` as the compound, how does the growth read?
Its growth is 98.2%.

For `Clc1ccc(C2=NN(c3ccccc3)[C@H](c3cn(-c4ccccc4)nc3-c3ccccc3)C2)cc1`, which growth is on record?
Its growth is 90%.

`COc1cccc(OC)c1OC(=O)c1ccccc1` was tested. Which growth did it give?
The growth was 103%.

With `CCSc1nnc2c3cc(Br)ccc3n(C)c2n1` as the compound, how does the growth read?
The growth was 95.6%.

Which growth does the source give for `Cc1nn(-c2ccccc2)c2nc3nc4c(c(N)c3c(-c3ccc(Cl)cc3)c12)CCCC4` here?
Its growth is 80.2%.

Which growth does the source give for `Cc1ccc(S(=O)(=O)N(c2ccc(Cl)cc2)c2ccc(Br)cc2C(=O)O)cc1` here?
The growth was 113%.

`Cc1ccc2c(c1)c(Sc1ccc(C(=O)NO)cc1)c1n2CN(C)CC1` was tested. Which growth did it give?
Its growth is -11.2% (active).

For `COc1cc(CNCCCN2C(=O)c3ccc4c5c(ccc(c35)C2=O)C(=O)N(CCCNCc2cc(OC)c(OC)c(OC)c2)C4=O)cc(OC)c1OC`, which growth is on record?
The growth was -61.8% (active).

Which growth does the source give for `CCCCCCCCCCCC(=O)[O][Sn]([CH2]CCC)([CH2]CCC)[CH2]CCC` here?
Its growth is -100% (active).

How did the growth turn out when `COc1cc(NC(=O)COc2ccccc2)c(C(N)=O)cc1OC` was run?
The growth was 29.5%.

With `C=CC(=O)N1CC2(CCC(n3nc(-c4ccc(Oc5ccccc5)cc4)c4c(N)ncnc43)CC2)C1` as the compound, how does the growth read?
The growth was -82.7% (active).

Which growth does the source give for `CC(=O)OC[C@H](O)[C@@]1(O)CC[C@H]2[C@@H]3CCC4=CC(=O)CC[C@]4(C)[C@H]3[C@@H](O)C[C@@]21C` here?
The growth was 98.4%.

For `Cc1ccc(S(=O)(=O)N2CCc3ccc(O)c4c3C2Cc2cc(Cl)ccc2-4)cc1` (centres undefined), which growth is on record?
Its growth is 70.9%.

How did the growth turn out when `COc1cc(/C=C/C(=O)C(=Cc2ccc(F)c(F)c2)C(=O)/C=C/c2ccc(O)c(OC)c2)ccc1O` was run?
The growth was -76.5% (active).

`CCOC(=O)c1cc2c(n(C)c1=O)-c1cnn(-c3ccc(OC)cc3)c1CC2` was tested. Which growth did it give?
The growth was 108%.

With `Cc1ccc(S(=O)(=O)N2CCc3ccc(O)c4c3C2Cc2ccc3c(c2-4)OCO3)cc1` (centres undefined) as the compound, how does the growth read?
Its growth is 13%.

With `O=C(Nc1nc2ccccc2[nH]1)C(=O)Nc1nc2ccccc2[nH]1` as the compound, how does the growth read?
Its growth is 103%.
